Laboratory results as given in PubChem BioAssay (EPA / NIEHS).
Activity calls are given as the source filed them. The calls were made as follows: active = hit-call score of the fitted dose curve at least 0.9, where 1 is the maximum; inactive = score below 0.9.

Experiments:
[1] = ATG_CRE_CIS: Attagene CIS-FACTORIAL HepG2 Assay for human cAMP Responsive Element (CRE) binding protein 3 (AID 2282926); settings: HepG2 CRE cis-reporter, Attagene multiplexed mRNA; actives raise or lower the signal
Summary of the method: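 Endogenous transcription factor activity read via CRE-regulated reporter transcripts in transfected HepG2 cells. After 24 h exposure, RNA was reverse-transcribed, amplified, fluorescently labelled and sized by capillary electrophoresis; gain or loss fitted against DMSO.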

[2] = molecular target: CCAAT/enhancer-binding protein beta (Homo sapiens) (UniProt P17676); assay: ATG_C_EBP_CIS: Attagene CIS-FACTORIAL HepG2 Assay for human CCAAT/Enhancer Binding Protein (C/EBP) beta (AID 2282927); settings: HepG2 Attagene cis-factorial transcription factor reporter; actives raise or lower the signal
Summary of the method: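 Chemical-treated HepG2 cells (24 h) bearing cis-regulated reporter constructs were processed for total RNA, then reverse transcription, PCR amplification, fluorescent primer extension and fragment analysis; gain- and loss-of-signal were fitted against DMSO.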

[3] = APR_HepG2_CellCycleArrest_24hr: Apredica 24-hour HepG2 Assay for Cell Cycle Arrest (AID 2282905); settings: imaging, actives raise or lower the signal;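 also: cell cycle arrest scored as ratio of 2N to 4N nuclear DNA content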
Summary of the method: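 Step one: dose HepG2 with test compounds, 0.39–200 uM, 0.5% DMSO, 24 hr. Step two: fix, permeabilize, stain nuclei with Hoechst 33342. Step three: image six fields per well at 20x, quantify DNA content, fit bidirectionally relative to DMSO.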

[4] = APR_HepG2_NuclearSize_24hr: Apredica 24-hour HepG2 Assay for Nuclear Size (AID 2282907); settings: high-content imaging, actives raise or lower the signal
Summary of the method: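 After fixation and permeabilization, 24-hr-treated HepG2 cells were stained with Hoechst 33342 and imaged on an ArrayScan (20x). Doses spanned 0.39–200 uM in duplicate. Nuclear diameter changes in either direction were fitted relative to 0.5% DMSO controls.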

[5] = APR_HepG2_CellLoss_24hr: Apredica 24-hour HepG2 Assay for Cell Loss (AID 2282908); settings: high-content imaging;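 as to AC50: fit in both directions so a hit may be cell loss or gain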
Summary of the method: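 Duplicate wells received compound at ten concentrations (0.39–200 uM; final DMSO 0.5% v/v). After fixation with formaldehyde, nuclei stained with Hoechst 33342 were imaged at 20x. Loss or gain of cell count was fitted relative to DMSO controls.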

[6] = APR_HepG2_MicrotubuleCSK_24hr: Apredica 24-hour HepG2 Assay for Microtubule CSK Stabilty (AID 2282909); settings: HepG2 microtubule cytoskeleton imaging, actives raise or lower the signal
Summary of the method: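 Microtubule stability is scored from tubulin immunofluorescence in fixed HepG2 cells imaged at 20x. Cells receive ten compound concentrations up to 200 uM for 24 h; taxol and DMSO serve as positive and negative controls.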

[7] = APR_HepG2_MitoticArrest_24hr: Apredica 24-hour HepG2 Assay for Mitotic Arrest (AID 2282910); settings: high-content imaging, actives raise or lower the signal
Summary of the method: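 Treatment lasted 24 hr in the human HepG2 line at 0.39–200 uM, solvent held at 0.5% DMSO. Fixed cells were stained with Hoechst 33342 and anti-phospho-histone H3, imaged at 20x, and analysed by gain- or loss-of-signal fitting against DMSO.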

[8] = APR_HepG2_MitoMembPot_24hr: Apredica 24-hour HepG2 Assay for Mitochondrial Membrane Potential (AID 2282911); settings: imaging, actives raise or lower the signal
Summary of the method: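 Mitochondrial membrane potential imaged via MitoTracker Red CMXRos (250 nM, 30 min pre-fixation) in fixed HepG2 cells with Hoechst nuclear identification. Ten concentrations 0.39–200 uM, 24 h treatment, 0.5% DMSO; CCCP as positive control.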

[9] = APR_HepG2_MitoMass_24hr: Apredica 24-hour HepG2 Assay for Mitochondrial Mass (AID 2282912); settings: high-content imaging, actives raise or lower the signal
Summary of the method: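 Readout: fluorescence of MitoTracker Red CMXRos (250 nM, added 30 min pre-fixation) in fixed HepG2 cells imaged by HCS. Exposure lasted 24 hr at 0.39–200 uM; increases and decreases were both fitted relative to DMSO.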

[10] = APR_HepG2_CellCycleArrest_72hr: Apredica 72-hour HepG2 Assay for Cell Cycle Arrest (AID 2282914); settings: high-content imaging, actives raise or lower the signal
Summary of the method: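 Read-out: nuclear DNA content from Hoechst 33342 high-content imaging (20x, six fields/well) after 3.7% formaldehyde fixation, fitted bidirectionally against DMSO. Treatment was 72 h in HepG2, ten concentrations 0.39–200 uM, duplicate, 0.5% DMSO.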

[11] = APR_HepG2_P-H2AX_72hr: Apredica 72-hour HepG2 Assay for H2AX Phosphorylation (AID 2282916); settings: imaging, actives raise or lower the signal;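 also: phospho-histone H2A.x immunostain intensity per cell marking DNA damage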
Summary of the method: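 Phospho-H2A.x imaging endpoint in HepG2 after 72 hr compound exposure (0.39–200 uM, duplicate wells). Activity derived by bidirectional curve fitting with DMSO as baseline.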

[12] = APR_HepG2_MitoMembPot_72hr: Apredica 72-hour HepG2 Assay for Mitochondrial Membrane Potential (AID 2282917); settings: imaging, actives raise or lower the signal
Summary of the method: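 HepG2 cells exposed 72 h to compounds at 0.39–200 uM (0.5% v/v DMSO, duplicates); MitoTracker Red CMXRos 250 nM loaded 30 min before 3.7% formaldehyde fixation, imaged by HCS fluorescence. Bidirectional fit versus DMSO.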

[13] = APR_HepG2_MitoticArrest_72hr: Apredica 72-hour HepG2 Assay for Mitotic Arrest (AID 2282918); settings: high-content imaging, actives raise or lower the signal
Summary of the method: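 High-content imaging of fixed human HepG2 cells after 72 h compound exposure (0.39–200 uM, duplicates, 0.5% DMSO); mitotic arrest scored from phospho-histone H3 and nuclear Hoechst staining relative to DMSO.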

[14] = APR_HepG2_MicrotubuleCSK_72hr: Apredica 72-hour HepG2 Assay for Microtubule CSK Stabilty (AID 2282919); settings: HepG2 microtubule cytoskeleton, high-content imaging, actives raise or lower the signal
Summary of the method: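 Ten-point dosing (0.39–200 uM, 0.5% DMSO) of HepG2 for 72 hr, with taxol as the cytoskeletal positive control. The cells were formaldehyde-fixed and then stained with alpha-tubulin/Cy5 and Hoechst. Imaging at 20x used a −2 um Z offset for tubulin.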

[15] = APR_HepG2_P-H2AX_24hr: Apredica 24-hour HepG2 Assay for H2AX Phosphorylation (AID 2282920); settings: high-content imaging, actives raise or lower the signal
Summary of the method: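 High-content imaging of phospho-histone H2A.x immunofluorescence, nuclei counterstained with Hoechst 33342, in fixed HepG2 cells. Compounds ran 0.39–200 uM in duplicate for 24 h, final DMSO 0.5%. Signal change fitted both directions against DMSO.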

[16] = APR_HepG2_StressKinase_72hr: Apredica 72-hour HepG2 Assay for Stress Kinase (AID 2282921); settings: HepG2 stress kinase (phospho-c-Jun) imaging, actives raise or lower the signal
Summary of the method: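 Stress kinase signal reflects nuclear phospho-c-Jun staining in fixed, permeabilized cells exposed 72 h to compound at 0.39–200 uM; DMSO-normalized, fitted for increases or decreases.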

[17] = APR_HepG2_StressKinase_24hr: Apredica 24-hour HepG2 Assay for Stress Kinase (AID 2282922); settings: HepG2 stress kinase (phospho-c-Jun) imaging, actives raise or lower the signal
Summary of the method: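 After 24 hr compound treatment (up to 200 uM, final DMSO 0.5% v/v), HepG2 cells are fixed and multiplex-labeled; phospho-c-Jun intensity is captured by high-content fluorescence imaging and analyzed relative to DMSO.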

[18] = APR_HepG2_NuclearSize_72hr: Apredica 72-hour HepG2 Assay for Nuclear Size (AID 2282925); settings: high-content imaging, actives raise or lower the signal
Summary of the method: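 Compounds (0.39–200 uM, final DMSO 0.5%) were applied to HepG2 for 72 hr. Cells were then formaldehyde-fixed, permeabilized and labelled with Hoechst 33342. Nuclear diameter was quantified from six images per well.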

Measured: AC50

Chain of CCAAT/enhancer-binding protein beta (Homo sapiens) (P17676 whole entry, looked up, the tested form may be a part): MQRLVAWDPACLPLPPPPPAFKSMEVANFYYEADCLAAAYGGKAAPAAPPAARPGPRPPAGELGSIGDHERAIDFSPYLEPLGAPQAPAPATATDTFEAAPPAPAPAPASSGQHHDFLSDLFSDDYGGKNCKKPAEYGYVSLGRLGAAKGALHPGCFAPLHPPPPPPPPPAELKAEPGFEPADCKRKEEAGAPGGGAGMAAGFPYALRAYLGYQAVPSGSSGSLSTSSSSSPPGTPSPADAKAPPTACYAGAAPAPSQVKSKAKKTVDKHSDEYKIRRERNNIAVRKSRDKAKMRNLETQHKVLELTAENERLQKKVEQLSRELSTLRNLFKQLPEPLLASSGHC

CC1(C)COP(Oc2ccccc2)OC1
inactive: [1] | [2]

CN(C)C(=S)S
active: [3] 19800 nM | [5] 183 nM | [10] 39.1 nM | [11] 242 nM | [13] 125 nM | [14] 1780 nM | [15] 12000 nM | [16] 1160 nM
inactive: all other assays above

N#Cc1cccnc1
inactive: all assays above

CCCCN(CCCC)C(=S)[S-].CCCCN(CCCC)C(=S)[S-].[Ni+2]
inactive: [1] | [2]

Clc1cccc(Cl)c1Cl
inactive: all assays above

Cc1cc(SCc2sc(-c3ccc(C(F)(F)F)c(F)c3)nc2C)ccc1OCC(=O)O
inactive: [1] | [2]

C=CCOC(F)(C(F)(F)F)C(F)(F)F
inactive: [1] | [2]

CC(C)(C)c1cc([N+](=O)[O-])cc(C(C)(C)C)c1O
inactive: [1] | [2]

COP(=S)(OC)Oc1cc(Cl)c(I)cc1Cl
active: [1] 29600 nM | [2] 27900 nM

O=C1c2ccccc2C(=O)C1C(=O)C(c1ccccc1)c1ccc(Cl)cc1 (stereo unspecified)
active: [1] 27500 nM
inactive: [2]

Cc1cc(C)cc(C)c1
inactive: all assays above

CC1(C)[C@H](/C=C2\CCSC2=O)[C@@H]1C(=O)OCc1coc(Cc2ccccc2)c1
inactive: [1] | [2]

COCC(=O)N(c1c(C)cccc1C)[C@H](C)C(=O)OC
inactive: [1] | [2]

N#CS
inactive: [1] | [2]

CNC(=O)O/N=C/C(C)(C)S(C)(=O)=O
inactive: [1] | [2]

COc1ccc(N)cc1
inactive: [1] | [2]

CN(C)[C@@H]1C(=O)C(C(N)=O)=C(O)[C@@]2(O)C(=O)C3=C(O)c4c(O)ccc(Cl)c4[C@@](C)(O)[C@H]3C[C@@H]12
inactive: [1] | [2]

OC[P+](CO)(CO)CO
inactive: [1] | [2]

Oc1ccc(Cc2ccc(O)cc2)cc1
inactive: [1] | [2]

C=CCOC(N)=O
inactive: [1] | [2]

Cc1ccc(OP(=O)(Oc2ccc(C)cc2C)Oc2ccc(C)cc2C)c(C)c1
inactive: [1] | [2]

CCOCn1c(-c2ccc(Cl)cc2)c(C#N)c(Br)c1C(F)(F)F
inactive: [2]
active: [1] 1200 nM

CC(C)(c1ccccc1)c1cc(-n2nc3ccccc3n2)c(O)c(C(C)(C)c2ccccc2)c1
inactive: [1] | [2]

C[As+](C)(C)CC(=O)[O-]
inactive: [1] | [2]

CCCCCCCCCCCCOS(=O)(=O)O
inactive: [1] | [2]

CCN(CC)C(=O)C(Cl)=C(C)OP(=O)(OC)OC
inactive: [1] | [2]

CCC(C)(C#N)N=NC(C)(C#N)CC (stereo unspecified)
inactive: [1] | [2]

O=C(NC(=O)c1c(F)cccc1F)Nc1ccc(Cl)cc1
inactive: [1] | [2]

FC(F)OCC(F)(F)C(F)(F)F
inactive: [1] | [2]

O=C1C=CC(=O)c2ccccc21
inactive: [1] | [2]

BrCc1ccc(Br)cc1
inactive: [1] | [2]

CN(C)CCN(C)C
inactive: [1] | [2]

CC(O)(CS(=O)(=O)c1ccc(F)cc1)C(=O)Nc1ccc(C#N)c(C(F)(F)F)c1 (stereo unspecified)
inactive: [1] | [2]

O=[N+]([O-])c1ccc(Cl)c([N+](=O)[O-])c1
inactive: [1] | [2]

CC(C=O)Cc1ccc2c(c1)OCO2 (stereo unspecified)
inactive: [1] | [2]

CCCCCCCCCCCCBr
inactive: [1] | [2]

O=C(O)c1cc(I)cc(I)c1I
inactive: [1] | [2]

COC(=O)Nc1cccc(OC(=O)Nc2cccc(C)c2)c1
inactive: [1] | [2]

CC(F)(F)CC(F)(F)F
inactive: [1] | [2]

C#C[C@]1(O)CC[C@H]2[C@@H]3CCC4=CC(=O)CC[C@]4(C)[C@H]3CC[C@@]21C
inactive: [1] | [2]

BrCCCCBr
inactive: [1] | [2]
